PubChem BioAssay AID602439 (Southern Research Specialized Biocontainment Screening …, 2012)
Results with a measured potency or affinity are listed apart. Values without a mark were called inactive. No rule for the calls is given here.

Test: Vero 76 cell cytotoxicity, dose response, cytotoxicity control, set 3 (AID 602439)
Conditions: Vero 76 cell viability; series mostly up to 50 µM; viability: at the top concentration

SMILES | viability [%]
CN(C(=O)Cc1cccs1)c1nc2c(s1)CCCC2 | 93.3
O=C(Cc1cccs1)Nc1nc2ccccc2s1 | 92
CN1CCN(Cc2nc3ccc([N+](=O)[O-])cc3c(=O)n2-c2ccccc2F)CC1 | 92.9
O=c1c2cc([N+](=O)[O-])ccc2nc(CN2CCOCC2)n1-c1ccccc1F | 96.3
CC(C)N1CCN(Cc2nc3ccc([N+](=O)[O-])cc3c(=O)n2-c2ccccc2F)CC1 | 91.7
O=C(Cc1ccccc1)Nc1nc2c(s1)CCCC2 | 94.1
O=C(Cc1cccs1)Nc1nccs1 | 101
CCN1CCN(Cc2nc3ccc([N+](=O)[O-])cc3c(=O)n2-c2ccccc2F)CC1 | 91.3
